Reference: PubChem BioAssay (Tox21)
Results filed as inconclusive are left out. Calls of active or inactive are those of the source. Unless noted, calls follow the shape of the dose curve; as a rule, active = well fitted curve in the direction sought with a large enough effect in the repeat runs; inconclusive = weak or mixed curves; inactive = no such curve, though single readings can be large; an effect the other way counts as inactive or inconclusive.

Key:
[1] = target: Peroxisome proliferator-activated receptor delta (Homo sapiens) (UniProt Q03181); assay: qHTS assay to identify small molecule agonists of the peroxisome proliferator-activated receptor delta (PPARd) signaling pathway (AID 743212; calls by dose curve)
Peroxisome proliferator-activated receptor delta (Homo sapiens), sequence (Q03181 whole entry, looked up): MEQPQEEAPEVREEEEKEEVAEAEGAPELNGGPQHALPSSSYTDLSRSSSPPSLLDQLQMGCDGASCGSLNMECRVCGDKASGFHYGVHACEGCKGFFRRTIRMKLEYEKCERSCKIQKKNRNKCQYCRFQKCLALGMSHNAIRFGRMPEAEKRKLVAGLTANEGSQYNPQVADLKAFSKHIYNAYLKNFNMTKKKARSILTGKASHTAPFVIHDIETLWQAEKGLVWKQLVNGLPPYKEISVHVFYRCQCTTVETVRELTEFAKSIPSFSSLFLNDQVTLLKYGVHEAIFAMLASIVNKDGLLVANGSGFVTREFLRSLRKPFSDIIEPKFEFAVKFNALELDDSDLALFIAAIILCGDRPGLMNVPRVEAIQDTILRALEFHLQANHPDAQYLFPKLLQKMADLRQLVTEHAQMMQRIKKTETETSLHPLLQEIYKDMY
Method in brief: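 GeneBLAzer PPARd UAS-bla HEK293H cells (beta-lactamase reporter under UAS control), plated and rested 5 h at 37 C, then exposed to compounds in DMSO at 37 C; LiveBLAzer B/G FRET substrate added, 2 h room temperature, fluorescence read.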

[2] = qHTS assay to identify small molecule antagonists of the peroxisome proliferator-activated receptor delta (PPARd) signaling pathway - cell viability counter screen (AID 743213); also: nearly all actives have a fitted effect of over 50% in size; also: potency is read from the fitted curve at half-maximal effect
Method in brief: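 In this counter screen, HEK293H cells carrying a UAS-beta-lactamase reporter are co-treated with test compounds and 300 nM L165041 (final) for 17 h at 37 C; cell viability is quantified by CellTiter-Glo luminescence.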

[3] = qHTS assay to identify small molecule agonists of the farnesoid-X-receptor (FXR) signaling pathway - cell viability counter screen (AID 743218); also: nearly all actives have a fitted effect of over 45% in size; also: potency is read from the fitted curve at half-maximal effect
Method in brief: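 Parallel cytotoxicity test: compound-treated (16 h, 37 C) HEK 293T FXR-bla reporter cells were lysed with CellTiter-Glo and luminescence recorded.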

[4] = qHTS assay to identify small molecule antagonists of the farnesoid-X-receptor (FXR) signaling pathway - cell viability counter screen (AID 743221; active = well fitted cell-killing curve with a large enough effect in the repeat runs, not every such curve was filed as active; also: nearly all actives have a fitted effect of over 50% in size; also: potency is read from the fitted curve at half-maximal effect)
Method in brief: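 Luminescence from CellTiter-Glo measures cytotoxicity in GeneBLAzer FXR-UAS-bla HEK 293T cells. Cells were exposed to compounds with 50 uM chenodeoxycholic acid (final) for 16 h at 37 C, in wells also used for the reporter readout.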

[5] = qHTS assay to identify small molecule agonists of the vitamin D receptor (VDR) signaling pathway - cell viability counter screen (AID 743224); also: nearly all actives have a fitted effect of over 50% in size; also: potency is read from the fitted curve at half-maximal effect
Method in brief: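 Plated VDR-bla cells (4 h, 37C) received compound, incubated 16 h, then LiveBLAzer substrate 2 h RT; CellTiter-Glo added afterwards, luminescence read at 30 min.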

[6] = qHTS assay to identify small molecule agonists of the NFkB signaling pathway (AID 1159509; active = well fitted curve in the direction sought with a large enough effect in the signal ratio in the repeat runs, not every such curve was filed as active; the % refers to the signal ratio; also: series mostly up to about 61 µM)
Method in brief: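 NFkB-bla ME-180 cells with a beta-lactamase reporter under an NF-kB response element were plated overnight, treated with compounds in DMSO for 5 hr at 37 C, then loaded with FRET substrate for 1.5 hr at room temperature.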

[7] = qHTS assay to identify small molecule agonists of the endoplasmic reticulum stress response signaling pathway (AID 1159516; active = well fitted activation curve with a large enough effect in the signal ratio in the repeat runs, not every such curve was filed as active; the % refers to the signal ratio)
Method in brief: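 An ESRE-bla HeLa cell assay: compounds were pin-transferred from DMSO onto overnight-plated cells and left 5 hr at 37 C. Substrate was then loaded for 2 hr at room temperature before reading fluorescence at 460 nm and 530 nm.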

[8] = qHTS assay to identify small molecule agonists of the endoplasmic reticulum stress response signaling pathway - cell viability counter screen (AID 1159517; calls by dose curve;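 also: HeLa cells carrying an ER stress response element beta-lactamase reporter; series mostly up to about 61 µM; nearly all actives have a fitted effect of over 50% in size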)
Method in brief: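 Luminescence readout: CellTiter-Glo, 30 min RT, same wells as the ESRE-bla reporter read. HeLa ESRE-bla, 1,500 cells/well, o/n 37 C; cpd 5 hr 37 C/5% CO2.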

[9] = qHTS assay to identify small molecule antagonists of the retinoid-related orphan receptor gamma (ROR-gamma) signaling pathway - cell viability counter screen (AID 1159520); also: nearly all actives have a fitted effect of over 50% in size
Method in brief: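 Tet-on ROR gamma CHO cells (1,000/well) were plated 4 hr, given compounds in DMSO for 2 hr at 37 C, then induced with 1 uM final doxycycline for 16 hr. Viability was read as ATP by CellTiter-Glo luminescence after 30 min.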

[10] = target: Nuclear receptor ROR-gamma (Homo sapiens) (UniProt P51449); assay: qHTS assay to identify small molecule antagonists of the retinoid-related orphan receptor gamma (ROR-gamma) signaling pathway (AID 1159521; also: nearly all actives have a fitted effect of over 50% in size; also: potency is read from the fitted curve at half-maximal effect)
Method in brief: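 CHO Tet-on RORγ, RORE-luc reporter. Cpd 2 h pre-incubation, then dox hyclate 1 uM final, 16 h, 37 C/5% CO2. ONE-Glo luminescence; decrease = antagonist.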

[11] = qHTS assay to identify small molecule agonists of the AP-1 signaling pathway - cell viability counter screen (AID 1159525; calls by dose curve; also: nearly all actives have a fitted effect of over 55% in size; also: potency is read from the fitted curve at half-maximal effect)
Method in brief: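 ME-180 AP-1-bla, 2500 cells/well, Opti-MEM + 0.5% dialyzed FBS; overnight 37 °C; cpd 15-pt titration, 5 h 37 °C; CellTiter-Glo 30 min RT; luminescence read; normalised to TOAB and DMSO controls.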

[12] = qHTS assay to identify small molecule agonists of the AP-1 signaling pathway (AID 1159526; calls by dose curve)
[13] = qHTS assay to identify small molecule agonists of the peroxisome proliferator-activated receptor delta (PPARd) signaling pathway - cell viability counter screen (AID 743211); also: nearly all actives have a fitted effect of over 55% in size; also: potency is read from the fitted curve at half-maximal effect
Method in brief: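 HEK293H PPARd-bla, 3000 cells/well; 5 h preincubation 37C/5% CO2; cpd in DMSO, 17 h 37C; B/G FRET substrate 2 h RT; CellTiter-Glo 30 min RT, luminescence.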

[14] = target: Peroxisome proliferator-activated receptor delta (Homo sapiens) (UniProt Q03181); assay: qHTS assay to identify small molecule antagonists of the peroxisome proliferator-activated receptor delta (PPARd) signaling pathway (AID 743215; active = well fitted inhibition curve with a large enough effect in the signal ratio in the repeat runs, not every such curve was filed as active; the % refers to the signal ratio;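 also: cells stimulated with agonist L165041 at 300 nM final during compound exposure; series mostly up to about 62 µM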)
Method in brief: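 HEK293H UAS-bla, PPARd; agonist L165041 300 nM final with cpd in DMSO; 37 C 17 h; FRET substrate, RT 2 h; fluorescence intensity.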

[15] = target: Vitamin D3 receptor (Homo sapiens) (UniProt P11473); assay: qHTS assay to identify small molecule agonists of the vitamin D receptor (VDR) signaling pathway (AID 743222; calls by dose curve)
Vitamin D3 receptor (Homo sapiens), sequence (P11473 whole entry, looked up): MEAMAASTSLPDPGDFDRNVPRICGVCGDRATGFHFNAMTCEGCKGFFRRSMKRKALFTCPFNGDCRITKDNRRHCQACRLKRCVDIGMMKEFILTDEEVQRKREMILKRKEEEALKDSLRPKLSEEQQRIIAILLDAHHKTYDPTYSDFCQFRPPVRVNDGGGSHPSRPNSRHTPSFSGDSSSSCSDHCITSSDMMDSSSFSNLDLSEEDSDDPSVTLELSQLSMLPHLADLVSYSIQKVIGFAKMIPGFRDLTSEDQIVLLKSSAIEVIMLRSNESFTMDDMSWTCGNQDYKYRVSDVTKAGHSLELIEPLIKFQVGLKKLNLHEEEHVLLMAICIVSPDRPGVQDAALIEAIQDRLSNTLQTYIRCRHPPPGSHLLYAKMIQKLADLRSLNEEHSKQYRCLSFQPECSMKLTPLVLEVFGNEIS
Method in brief: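 In VDR-bla cells, compound-induced beta-lactamase expression is quantified by FRET substrate fluorescence. Treatment lasts 16 h at 37C; substrate develops 2 h at room temperature.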

[16] = target: Vitamin D3 receptor (Homo sapiens) (UniProt P11473); assay: qHTS assay to identify small molecule antagonists of the vitamin D receptor (VDR) signaling pathway (AID 743223; active = well fitted inhibition curve with a large enough effect in the signal ratio in the repeat runs, not every such curve was filed as active; the % refers to the signal ratio)
Method in brief: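 Antagonist mode uses 1alpha,25-dihydroxyvitamin D3 at 3 nM final as stimulus. VDR-bla cells receive compounds in DMSO, incubate 16 h at 37C, then a beta-lactamase FRET substrate for 2 h at room temperature before fluorescence measurement.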

[17] = qHTS assay to identify small molecule antagonists of the vitamin D receptor (VDR) signaling pathway - cell viability counter screen (AID 743225); also: nearly all actives have a fitted effect of over 50% in size
Method in brief: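 Read-out: CellTiter-Glo luminescence measured 30 min after reagent addition at room temperature. Cells were VDR-bla HEK 293T exposed 16 h at 37C, 5% CO2, to compound with 3 nM final calcitriol agonist.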

[18] = target: Bile acid receptor (Homo sapiens) (UniProt Q96RI1); assay: qHTS assay to identify small molecule antagonists of the farnesoid-X-receptor (FXR) signaling pathway (AID 743217; active = well fitted inhibition curve with a large enough effect in the signal ratio in the repeat runs, not every such curve was filed as active; the % refers to the signal ratio)
Bile acid receptor (Homo sapiens), sequence (Q96RI1 whole entry, looked up): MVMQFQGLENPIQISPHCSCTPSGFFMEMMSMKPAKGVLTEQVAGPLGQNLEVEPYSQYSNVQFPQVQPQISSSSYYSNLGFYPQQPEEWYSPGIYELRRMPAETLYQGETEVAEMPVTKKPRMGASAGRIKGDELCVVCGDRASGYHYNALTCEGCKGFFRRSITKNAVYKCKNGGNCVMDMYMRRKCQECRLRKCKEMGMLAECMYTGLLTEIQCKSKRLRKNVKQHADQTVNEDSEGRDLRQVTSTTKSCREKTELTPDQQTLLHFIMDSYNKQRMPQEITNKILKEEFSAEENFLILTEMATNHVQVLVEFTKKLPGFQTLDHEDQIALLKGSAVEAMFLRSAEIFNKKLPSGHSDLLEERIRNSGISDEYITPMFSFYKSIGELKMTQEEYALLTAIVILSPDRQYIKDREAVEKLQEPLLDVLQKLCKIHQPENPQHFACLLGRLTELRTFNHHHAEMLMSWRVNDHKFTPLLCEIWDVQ
Method in brief: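 GeneBLAzer FXR-UAS-bla HEK 293T, CDCA-stimulated (50 uM final). Compound treatment 16 h, 37 °C. Detection: beta-lactamase cleavage of B/G FRET substrate, fluorescence.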

[19] = target: Bile acid receptor (Homo sapiens) (UniProt Q96RI1); assay: qHTS assay to identify small molecule agonists of the farnesoid-X-receptor (FXR) signaling pathway (AID 743220; active = well fitted activation curve with a large enough effect in the signal ratio in the repeat runs, not every such curve was filed as active; the % refers to the signal ratio)
Method in brief: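 Beta-lactamase reporter under UAS control in GeneBLAzer FXR HEK 293T cells (5000/well) measured with LiveBLAzer FRET substrate after 2 h at room temperature. Compound exposure lasted 16 h at 37C.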

Measured: Potency

C=C(C)CCCC(C)CCO (configuration not stated)
not listed: [13] | [14] | [15] | [16] | [17] | [18] | [19]
inactive: all other assays above

CCC(OCCCOC)OC(C)=O (configuration not stated)
not listed: [11] | [18] | [19]
inactive: all other assays above

Cc1cccc(O)c1N
active: [10] 13.8 µM | [11] 44.1 µM
not listed: [1] | [12] | [14] | [15] | [16]
inactive: all other assays above

CCCCCCCCCI
not listed: [12] | [15] | [16] | [18] | [19]
inactive: all other assays above

CC1=C(CC=O)C(C)(C)CCC1
not listed: [1] | [10] | [14] | [16] | [18] | [19]
inactive: all other assays above

O[C@@H]1CO[C@H]2[C@@H]1OC[C@@H]2O
not listed: [10] | [14]
inactive: all other assays above

CC(=O)OCC(=O)NCCCOc1cccc(CN2CCCCC2)c1
not listed: [2] | [11] | [14]
inactive: all other assays above

O=C=Nc1cccc(C(F)(F)F)c1
inactive: [1] | [14] | [6] | [7] | [8] | [9] | [11] | [12]

CCCCN(CCN(CCCC)C(=O)N1CCOCC1)C(=O)N1CCOCC1
inactive: [3] | [4] | [16] | [17] | [6] | [7] | [8] | [9] | [11]
active: [5] 33.5 µM

N#[N+]c1ccc2c(S(=O)(=O)[O-])cccc2c1O
not listed: [1] | [11] | [14] | [18] | [19]
inactive: all other assays above

CC(O)c1ccccc1 (configuration not stated)
not listed: [10] | [11] | [14] | [18] | [19]
inactive: all other assays above

c1ccc2c(c1)CCc1ccccc1N2
not listed: [10] | [12] | [16] | [18] | [19]
inactive: all other assays above

O=C(/C=C/c1ccc(O)c(O)c1)O[C@@H]1C[C@@](OC(=O)/C=C/c2ccc(O)c(O)c2)(C(=O)O)C[C@@H](O)[C@@H]1O
not listed: [1] | [10] | [18] | [19]
inactive: all other assays above

CC(C)(C)CC(=O)OCC(=O)[C@@]1(O)CC[C@H]2[C@@H]3CCC4=CC(=O)C=C[C@]4(C)[C@H]3[C@@H](O)C[C@@]21C
active: [10] 26.6 µM
not listed: [1] | [11] | [14] | [16] | [18] | [19]
inactive: all other assays above

COC(=O)[C@H]1[C@H]2C[C@@H]3c4[nH]c5cc(OC)ccc5c4CCN3C[C@H]2C[C@@H](OC(=O)/C=C/c2ccc(O)c(OC)c2)[C@@H]1OC
inactive: [19] | [17] | [6] | [7] | [8] | [11] | [12]
active: [13] 8.41 µM | [2] 10.6 µM | [3] 8.41 µM | [4] 18.8 µM | [10] 13.3 µM

CC(CC1c2ccccc2CCc2ccccc21)CN(C)C (configuration not stated)
inactive: [14] | [18] | [3] | [19] | [4] | [5] | [6] | [7] | [8] | [9]

CCC=CC#N
not listed: [3] | [10] | [14] | [15] | [16] | [17] | [18] | [19]
inactive: all other assays above

COc1ccccc1N1CCN(CC(O)COc2cccc3ccccc23)CC1 (configuration not stated)
active: [13] 26.6 µM | [2] 29.8 µM | [11] 23.9 µM
not listed: [10] | [12] | [18] | [19]
inactive: all other assays above

CO/N=C(/C(=O)N[C@@H]1C(=O)N2C(C(=O)O)=C(COC(N)=O)CS[C@H]12)c1ccco1
not listed: [11] | [12] | [14] | [18] | [19]
inactive: all other assays above
